Laboratory results as given in PubChem BioAssay (NCATS).
Records with an inconclusive call do not appear. Active and inactive are the calls of the source. The call rests on the fitted dose curve; in most records, active means well fitted curve in the direction sought with a large enough effect; inconclusive means small, poorly fitted or top-dose-only effect, or another doubt; inactive means no such curve, though single readings can be large; an effect the other way counts as inactive or inconclusive.

Assays:
W2 = assay: qHTS profiling for inhibitors of Plasmodium falciparum proliferation (AID 504749);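 further: 0% = DMSO vehicle and full inhibition = artemisinin control; nearly all actives have a fitted effect of over 60% in size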; conditions: P. falciparum in erythrocytes, SYBR Green DNA, 72 h; series mostly up to 28.7 µM
Outline: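 P. falciparum-infected erythrocytes (0.3% parasitemia, 2.5% hematocrit final) were exposed to compounds for 72 h at 37 C in 5% CO2, then lysed with SYBR Green buffer overnight at room temperature; parasite DNA fluorescence was normalized to artemisinin and DMSO controls.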

CRL-7250 [1] = assay: Cytotoxic Profiling of Annotated Libraries Using Quantitative High-Throughput Screening (AID 1296008); conditions: Five cell lines viability, CellTiter-Glo ATP luminescence, 48-72 h; max response: active compounds read low; further: nearly all actives have a fitted effect of over 60% in size; on max response: on the % scale 0 is the no-effect control and ±100 the full control effect
Outline: (§1)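 Compounds were pin-transferred onto cells and incubated 48 or 72 hr at 37 degree Celsius, 95% humidity. CellTiter-Glo was added, plates sat 10 min at room temperature, then ATP-coupled luminescence was imaged as the viability read-out.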

HEK293 = assay: as above; conditions: Five cell lines viability, CellTiter-Glo ATP luminescence, 48-72 h; max response: active compounds read low
Outline: as §1

HaCat [2] = assay: as above; conditions: Five cell lines viability, CellTiter-Glo ATP luminescence, 48-72 h; max response: active compounds read low
Outline: as §1

KB-3-1 = assay: as above; conditions: Five cell lines viability, CellTiter-Glo ATP luminescence, 48-72 h; max response: active compounds read low
Outline: as §1

NIH3T3 [3] = assay: as above; conditions: Five cell lines viability, CellTiter-Glo ATP luminescence, 48-72 h; max response: active compounds read low
Outline: as §1

HACAT [4] = assay: qHTS assay to identify novel small-molecules to repurpose for Merkel cell carcinoma treatment (AID 1296009); conditions: MCC and control cell lines, CellTiter-Glo viability, 72 h; at 44.8 µM (top of the series) unless noted; further: nearly all actives have a fitted effect of over 60% in size
Outline: (§2)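 Cells exposed to NPC (8-point) and MIPE (11-point) compound dilutions for 72 hr at 37 degree celsius; viability read by CellTiter-Glo luminescence, normalized to no-cell and DMSO in-plate controls.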

HEK293T = assay: as above; conditions: MCC and control cell lines, CellTiter-Glo viability, 72 h; at 44.8 µM (top of the series) unless noted
Outline: as §2

MCC-13 = assay: as above; conditions: MCC and control cell lines, CellTiter-Glo viability, 72 h; series mostly up to 46 µM
Outline: as §2

MCC-26 = assay: as above; conditions: MCC and control cell lines, CellTiter-Glo viability, 72 h; series mostly up to 46 µM
Outline: as §2

MKL-1 = assay: as above; conditions: MCC and control cell lines, CellTiter-Glo viability, 72 h; series mostly up to 46 µM
Outline: as §2

MKL-2 = assay: as above; conditions: MCC and control cell lines, CellTiter-Glo viability, 72 h; series mostly up to 46 µM
Outline: as §2

NIH3T3 [5] = assay: as above; conditions: MCC and control cell lines, CellTiter-Glo viability, 72 h; at 44.8 µM (top of the series) unless noted
Outline: as §2

UISO = assay: as above; conditions: MCC and control cell lines, CellTiter-Glo viability, 72 h; series mostly up to 46 µM
Outline: as §2

WaGa = assay: as above; conditions: MCC and control cell lines, CellTiter-Glo viability, 72 h; series mostly up to 46 µM
Outline: as §2

C33A = assay: Primary qHTS to identify gynecologic anti-cancer compounds using libraries of approved drugs and bioactive compounds (AID 1345084); conditions: Gynecologic cancer cell panel viability, ATPlite luminescence, 48 h; series mostly up to 57.5 µM; further: on the % scale 0 is the no-effect control and ±100 the full control effect; nearly all actives have a fitted effect of over 55% in size
Outline: (§3)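 Cells, 1,000 per well, plated 16 h, then exposed 48 h at 37 C to compounds. Viability by ATPlite luminescence after 15 min at room temperature.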

CAOV3 = assay: as above; conditions: Gynecologic cancer cell panel viability, ATPlite luminescence, 48 h; series mostly up to 57.5 µM
Outline: as §3

CASKI = assay: as above; conditions: Gynecologic cancer cell panel viability, ATPlite luminescence, 48 h; series mostly up to 57.5 µM
Outline: as §3

Es-2 = assay: as above; conditions: Gynecologic cancer cell panel viability, ATPlite luminescence, 48 h; series mostly up to 57.5 µM
Outline: as §3

CRL-7250 [6] = assay: qHTS assay to identify novel small-molecules to repurpose for Merkel cell carcinoma treatment (AID 1296009); conditions: MCC and control cell lines, CellTiter-Glo viability, 72 h; at 44.8 µM (top of the series) unless noted; further: nearly all actives have a fitted effect of over 60% in size
Outline: as §2

CC[N+]1(CCOC(=O)C(O)(c2ccccc2)c2ccccc2)CCCCC1
inactive: Potency (W2) | max response (CRL-7250 [1]) -4.52% | outcome (HEK293) | outcome (HaCat [2]) | max response (KB-3-1) 1.27% | outcome (NIH3T3 [3]) | outcome (HACAT [4]) | outcome (HEK293T) | Potency (MCC-13) | Potency (MCC-26) | Potency (MKL-1) | Potency (MKL-2) | outcome (NIH3T3 [5]) | Potency (UISO) | Potency (WaGa) | Potency (C33A) | Potency (CAOV3) | Potency (CASKI) | Potency (Es-2)

Oc1ccc2c3c1O[C@H]1c4[nH]c5c(c4C[C@@]4(O)[C@@H](C2)N(CC2CC2)CC[C@]314)C[C@@]1(O)[C@H]2Cc3ccc(O)c4c3[C@@]1(CCN2CC1CC1)[C@H]5O4
inactive: outcome (CRL-7250 [1]) | outcome (HEK293) | max response (HaCat [2]) -0.228% | outcome (KB-3-1) | max response (NIH3T3 [3]) -5.25% | outcome (CRL-7250 [6]) | outcome (HEK293T) | Potency (MCC-13) | Potency (MKL-1) | Potency (MKL-2) | Potency (UISO) | Potency (WaGa)

CCOC(=O)c1cncn1[C@H](C)c1ccccc1
inactive: max response (CRL-7250 [1]) 2.73% | outcome (HEK293) | outcome (HaCat [2]) | max response (KB-3-1) 6.23% | outcome (NIH3T3 [3]) | outcome (HACAT [4]) | outcome (HEK293T) | Potency (MCC-13) | Potency (MCC-26) | Potency (MKL-1) | Potency (MKL-2) | outcome (NIH3T3 [5]) | Potency (UISO) | Potency (WaGa)

CCCC[N+]1(C)[C@H]2CC(OC(=O)[C@H](CO)c3ccccc3)C[C@H]1[C@H]1O[C@H]12 (some centres undefined)
inactive: max response (CRL-7250 [1]) -3.26% | max response (HEK293) -1.83% | outcome (HaCat [2]) | max response (KB-3-1) -2.74% | max response (NIH3T3 [3]) -3.27% | outcome (HACAT [4]) | Potency (MCC-13) | Potency (MKL-1) | Potency (MKL-2) | Potency (UISO) | Potency (WaGa)

CC1=NN=C(c2ccc(N)cc2)c2cc3c(cc2C1)OCO3
inactive: outcome (CRL-7250 [1]) | max response (HEK293) 3.46% | max response (HaCat [2]) -15.7% | outcome (KB-3-1) | outcome (NIH3T3 [3]) | outcome (CRL-7250 [6]) | Potency (MCC-13) | Potency (MKL-1) | Potency (MKL-2) | outcome (NIH3T3 [5]) | Potency (UISO) | Potency (WaGa)

CCCCC(CC)COC(=O)c1ccccc1C(=O)OCC(CC)CCCC (centres undefined)
inactive: max response (CRL-7250 [1]) -5.66% | outcome (HEK293) | outcome (HaCat [2]) | max response (KB-3-1) -15.4% | max response (NIH3T3 [3]) -8.2% | outcome (HACAT [4]) inactive [at 92 µM] | outcome (HEK293T) inactive [at 92 µM] | Potency (MCC-13) | Potency (MCC-26) | Potency (MKL-1) | Potency (MKL-2) | Potency (UISO) | Potency (WaGa) | Potency (C33A) | Potency (CASKI) | Potency (Es-2)

O=C(N[C@H]1CN2CCC1CC2)c1ccc(Cl)cc1
inactive: outcome (CRL-7250 [1]) | max response (HEK293) -12.5% | outcome (HEK293) | outcome (HaCat [2]) | outcome (KB-3-1) | max response (NIH3T3 [3]) -6.97% | outcome (NIH3T3 [3]) | outcome (CRL-7250 [6]) | outcome (HACAT [4]) | outcome (HEK293T) | Potency (MCC-13) | Potency (MKL-1) | Potency (MKL-2) | outcome (NIH3T3 [5]) | Potency (UISO) | Potency (WaGa) | Potency (C33A) | Potency (CAOV3) | Potency (CASKI) | Potency (Es-2)
